Assay results from PubChem BioAssay (NCATS).
Where “and” joins values, the source holds several entries; their conditions need not be identical. Identical values can stand only once. Results filed as inconclusive are left out. Calls of active or inactive are those of the source. Calls come from the whole dose curve; as a rule, active = well fitted curve in the direction sought with a large enough effect; inconclusive = small, poorly fitted or top-dose-only effect, or another doubt; inactive = no such curve, though single readings can be large; an effect the other way counts as inactive or inconclusive.

What was measured:
[1] = Viability qHTS for spleen associated tyrosine kinase inhibitor (SYKi) naive MV4-11 cells (AID 1963823); note: nearly all actives have a fitted effect of over 40% in size
How it was run: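 Viability of MV4-11 AML cells lacking prior SYK inhibitor exposure is scored by CellTiter-Glo luminescence following 72 hr compound incubation at 37 C, 5% CO2, seeded at 500 cells per well.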

[2] = Viability qHTS for spleen associated tyrosine kinase inhibitor (SYKi) drug resistant MV4-11 cells (AID 1963824); note: nearly all actives have a fitted effect of over 35% in size
How it was run: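 CellTiter-Glo luminescence, read 10 min after reagent addition, reports viability after a 72 hr compound exposure. Cells are an MV4-11 line made resistant to SYK inhibition, seeded at 500 per well onto compound-containing plates.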

[3] = Cellular viability qHTS for adrenocortical cancer (ACC) cell line NCI-H295R (AID 1963990); note: nearly all actives have a fitted effect of over 60% in size
How it was run: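 IC50 and maximal efficacy derive from four-parameter logistic modelling of titration curves, with reads scaled between DMSO-only wells (0%) and doxorubicin hydrochloride (100% inhibition). Compounds spanned up to 46 uM over 48 h.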

[4] = Cellular viability qHTS for adrenocortical cancer (ACC) cell line SW-13 (AID 1963989); conditions: SW-13 ACC cells viability, CellTiter-Glo, 48 h; activity (max response): active compounds read low; note: nearly all actives have a fitted effect of over 65% in size;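 for activity (max response): cells grown in serum-free medium with ITS supplement; % is set by controls: 0 for no effect and ±100 for the full control effect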
How it was run: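 Luminescent ATP read-out (CellTiter-Glo, 20 min at room temperature) measured metabolically competent SW-13 cells after 48 h compound treatment. Final concentrations spanned up to 46 uM; bortezomib served as positive control.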
Potency is the fitted concentration of half-maximal effect.

Cn1cncc1C(N)(c1ccc(Cl)cc1)c1ccc2c(c1)c(-c1cccc(Cl)c1)cc(=O)n2C (configuration not stated)
active: Potency [1] 1.05 µM | Potency [2] 1.86 µM | Potency [3] 3.55 µM

c1ccc(-c2cc(CCC3CCNCC3)c3ccccc3n2)cc1
active: Potency [1] 7.42 µM | Potency [2] 6.61 µM | Potency [3] 15.8 µM

Cc1cc(C(C#N)c2ccc(Cl)cc2)c(Cl)cc1NC(=O)c1cc(I)cc(I)c1O (configuration not stated)
active: Potency [1] 18.8 µM | Potency [2] 18.8 µM and 23.1 µM | Potency [4] 4.11 µM | Potency [3] 3.66 µM

CC1=C(C/C=C(\C)CCC[C@H](C)CCC[C@H](C)CCCC(C)C)C(=O)c2ccccc2C1=O
inactive: Potency [1] | Potency [2] | Potency [3]

O=C(O)C(Cc1cc(I)c(O)c(I)c1)c1ccccc1 (configuration not stated)
inactive: Potency [1] | Potency [2] | Potency [3]

Cc1cc(O)c(C)c(C)c1O
inactive: Potency [1] | Potency [2] | activity (max response) [4] 6.25% | Potency [3]

CCCCOc1cc(C(=O)OCCN(CC)CC)ccc1N
inactive: Potency [1] | Potency [2] | activity (max response) [4] -10.3% | Potency [3]

COc1ccc2c(c1)[C@]1(C[C@H]1c1ccc3c(/C=C/c4ccc(CN5C[C@@H](C)O[C@@H](C)C5)cc4)n[nH]c3c1)C(=O)N2
active: Potency [1] 0.105 µM | Potency [2] 0.332 µM | Potency [4] 14.1 µM | Potency [3] 6.31 µM

CCn1nnc2c(N3CCOCC3)nc(-c3ccc(NC(=O)Nc4ccc(C(=O)N5CCN(C)CC5)cc4)cc3)nc21
inactive: Potency [3]
active: Potency [1] 20.6 nM and 46.8 nM | Potency [2] 29.1 nM and 46.8 nM

COc1cc(F)ccc1-c1ncnc(Nc2cccc(CS(C)(=N)=O)c2)n1 (configuration not stated)
active: Potency [1] 1.16 µM | Potency [2] 1.16 µM | Potency [4] 6.31 µM | Potency [3] 7.08 µM

CCCCOc1ccc(C(=O)CCN2CCCCC2)cc1
active: Potency [1] 21.1 µM | Potency [2] 16.8 µM | Potency [3] 8.2 µM

NS(=O)(=O)OC[C@@H]1C[C@@H](n2ccc3c(N[C@H]4CCc5ccccc54)ncnc32)C[C@@H]1O
active: Potency [1] 103 nM and 164 nM | Potency [2] 73.1 nM and 82 nM and 74.2 nM | Potency [3] 0.708 µM

Nc1ncnc2c1ncn2[C@@H]1O[C@H](CO)C[C@H]1O
inactive: Potency [1] | Potency [2] | activity (max response) [4] -9.5%
active: Potency [3] 15.8 µM

CCN(Cc1ccncc1)C(=O)C(CO)c1ccccc1 (configuration not stated)
inactive: Potency [1] | Potency [2] | activity (max response) [4] -0.134% | Potency [3]

COc1cc(N2CCC(N3CCN(C)CC3)CC2)ccc1Nc1ncc(Cl)c(Nc2ccccc2S(=O)(=O)C(C)C)n1
active: Potency [1] 92 nM and 148 nM | Potency [2] 116 nM and 209 nM | Potency [4] 5.01 µM | Potency [3] 1.12 µM

CCCCCCCCCCCCCCCC[N+](C)(C)CCN(Cc1ccc(OC)cc1)c1ncccn1
active: Potency [1] 2.66 µM | Potency [2] 2.11 µM | Potency [4] 20.6 µM | Potency [3] 16.4 µM

FC(F)(F)c1ccc(Nc2nc(-c3c(C(F)(F)F)nc4ccccn34)cs2)cc1
active: Potency [1] 0.184 µM | Potency [2] 0.13 µM | Potency [4] 0.282 µM | Potency [3] 0.316 µM

Nc1c2ccccc2nc2ccccc12
active: Potency [1] 2.99 µM | Potency [2] 3.76 µM | Potency [4] 7.31 µM | Potency [3] 7.31 µM

Cc1ccc(-c2ncc(Cl)cc2-c2ccc(S(C)(=O)=O)cc2)cn1
inactive: Potency [1] | Potency [2] | activity (max response) [4] 3.04% and -7.76% | Potency [3]

Cc1ccc(S(=O)(=O)Nc2cc(C(F)(F)F)ccc2C(=O)Nc2nc(-c3ccccc3)cs2)cc1
active: Potency [1] 2.95 µM | Potency [2] 2.95 µM | Potency [4] 2.24 µM | Potency [3] 2.51 µM

CO/N=C(\C(=O)O)c1csc(NC(=O)CCl)n1
inactive: Potency [1] | Potency [2] | activity (max response) [4] 13% | Potency [3]

CCN(CC)CCNC(=O)c1c(C)[nH]c(/C=C2/C(=O)Nc3ccc(-c4csc(-c5ccccc5)n4)cc32)c1C
active: Potency [1] 0.468 µM | Potency [2] 1.32 µM | Potency [3] 3.55 µM

O=C(CO)[C@@H](O)[C@H](O)[C@@H](O)CO
inactive: Potency [1] | Potency [2] | activity (max response) [4] 0.0107% | Potency [3]

CN=C(NC#N)NCCSCc1nc[nH]c1C
inactive: Potency [1] | Potency [2] | activity (max response) [4] -4.08% | Potency [3]

CN1CCN(c2ccc3nc(-c4c(N)c5c(F)cccc5[nH]c4=O)[nH]c3c2)CC1
active: Potency [1] 0.0116 µM | Potency [2] 16.4 nM and 18.6 nM | Potency [3] 17.8 µM

COc1c(C)c2c(c(O)c1C/C=C(\C)CCC(=O)OCCN1CCOCC1)C(=O)OC2
active: Potency [1] 1.5 µM and 332 nM | Potency [2] 1.19 µM and 833 nM | Potency [3] 1.26 µM

CCCCC1=NC2(CCCC2)C(=O)N1Cc1ccc(-c2ccccc2-c2nn[nH]n2)cc1
inactive: Potency [1] | Potency [2] | activity (max response) [4] 8.5% | Potency [3]

COc1ccc(-c2oc3ncnc(N)c3c2-c2ccc(NC(=O)Nc3cc(C(F)(F)F)ccc3F)cc2)cc1
inactive: activity (max response) [4] 0.756% | Potency [3]
active: Potency [1] 41.1 nM and 66.1 nM | Potency [2] 103 nM and 166 nM

CN(C)Cc1cccc(N=C(c2ccccc2)c2c(O)[nH]c3cc(C(N)=O)ccc23)c1
active: Potency [1] 0.468 µM | Potency [2] 2.91 µM and 1.18 µM
inactive: Potency [3]

Cc1ccc(C(C)OC(=O)C2(C)CCC(C(=O)O)C2(C)C)cc1 (configuration not stated)
inactive: Potency [1] | Potency [2] | activity (max response) [4] 8.64% | Potency [3]

C=CC[C@@H]1/C=C(\C)C[C@H](C)C[C@H](OC)[C@H]2O[C@@](O)(C(=O)C(=O)N3CCCC[C@H]3C(=O)O[C@H](/C(C)=C/[C@@H]3CC[C@@H](O)[C@H](OC)C3)[C@H](C)[C@@H](O)CC1=O)[C@H](C)C[C@@H]2OC
inactive: Potency [3]
active: Potency [1] 18.6 µM | Potency [2] 14.8 µM
